Measured values as given in PubChem BioAssay AID1159580 (chemical genetic matrix, 2015).
The campaign covered roughly 5,500 compounds. About 2,000 (36%) were called active. Another 18% or so got no clear call; they are omitted. Rule as the data show it: active = normalized growth mostly below about 0.91 (no sharp cut-off); inconclusive = no clear call, values can overlap the other calls; inactive = mostly above about 0.92. This is one part of the list.

Assay: chemical genetic growth profiling, strain panel (AID 1159580);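 also: tested at 20 µM; growth read once vehicle control cultures reached saturation at 30 °C; 1 = growth at the plate median or of vehicle wells; lower values mean less growth of the strain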
Details: growth OD

Measured: normalized growth

CCn1cc(C(=O)O)c(=O)c2cnc(N3CCNCC3)nc21
inactive: S. cerevisiae deletion strains, locus YKL009W, strain mrt4, hits give low values 1.03 | S. cerevisiae deletion strains, locus YKL068W, hits give low values 0.994 | S. cerevisiae deletion strains, locus YKL085W, strain MDH1 (second series), hits give low values 0.984 | S. cerevisiae deletion strains, locus YKL085W, strain MDH1, hits give low values 0.984 | S. cerevisiae deletion strains, locus YKL160W, strain elf1, hits give low values 1.03 | S. cerevisiae deletion strains, locus YKL190W, strain CNB1, hits give low values 1 | S. cerevisiae deletion strains, locus YKR001C, strain vps1, hits give low values 1.02 | S. cerevisiae deletion strains, locus YKR026C, strain gcn3, hits give low values 1.01 | S. cerevisiae deletion strains, locus YKR091W, strain srl3, hits give low values 1 | S. cerevisiae deletion strains, locus YLL001W, strain dnm1, hits give low values 1.01 | S. cerevisiae deletion strains, locus YLL026W, hits give low values 1.02 | S. cerevisiae deletion strains, locus YLL041C, strain sdh2, hits give low values 1.01 | S. cerevisiae deletion strains, locus YLR027C, strain aat2, hits give low values 1.01 | S. cerevisiae deletion strains, locus YLR039C, strain RIC1, hits give low values 0.942 | S. cerevisiae deletion strains, locus YLR058C, strain SHM2, hits give low values 0.988 | S. cerevisiae deletion strains, locus YLR102C, strain apc9, hits give low values 0.993 | S. cerevisiae deletion strains, locus YLR113W, strain HOG1, hits give low values 1.02 | S. cerevisiae deletion strains, locus YLR221C, strain rsa3, hits give low values 1 | S. cerevisiae deletion strains, locus YLR258W, strain gsy2, hits give low values 1.04 | S. cerevisiae deletion strains, locus YLR262C, strain YPT6 (second series), hits give low values 0.992 | S. cerevisiae deletion strains, locus YLR262C, strain YPT6, hits give low values 0.975 | S. cerevisiae deletion strains, locus YLR268W, strain sec22, hits give low values 0.991 | S. cerevisiae deletion strains, locus YLR320W, strain mms22, hits give low values 0.968 | S. cerevisiae deletion strains, locus YLR330W, strain CHS5, hits give low values 0.981 | S. cerevisiae deletion strains, locus YLR342W, strain FKS1 (second series), hits give low values 0.96 | S. cerevisiae deletion strains, locus YLR342W, strain FKS1, hits give low values 1.02 | S. cerevisiae deletion strains, locus YLR357W, strain rsc2, hits give low values 1.01 | S. cerevisiae deletion strains, locus YLR370C, strain arc18, hits give low values 1.02 | S. cerevisiae deletion strains, locus YLR371W, strain rom2, hits give low values 0.981 | S. cerevisiae deletion strains, locus YLR384C, strain iki3, hits give low values 0.999 | S. cerevisiae deletion strains, locus YLR418C, strain cdc73, hits give low values 0.951 | S. cerevisiae deletion strains, locus YML016C, strain PPZ1, hits give low values 0.977 | S. cerevisiae deletion strains, locus YML032C, strain rad52, hits give low values 1 | S. cerevisiae deletion strains, locus YML120C, strain ndi1, hits give low values 1.03 | S. cerevisiae deletion strains, locus YML124C, strain tub3, hits give low values 0.985 | S. cerevisiae deletion strains, locus YMR058W, strain fet3, hits give low values 1.01 | S. cerevisiae deletion strains, locus YMR078C, strain ctf18, hits give low values 0.98 | S. cerevisiae deletion strains, locus YMR125W, strain sto1, hits give low values 1.02 | S. cerevisiae deletion strains, locus YMR129W, hits give low values 1.01 | S. cerevisiae deletion strains, locus YMR205C, strain PFK2, hits give low values 1 | S. cerevisiae deletion strains, locus YMR223W, strain ubp8, hits give low values 0.983 | S. cerevisiae deletion strains, locus YMR231W, strain pep5, hits give low values 1.01 | S. cerevisiae deletion strains, locus YMR263W, strain SAP30, hits give low values 1.01 | S. cerevisiae deletion strains, locus YMR307W, strain GAS1, hits give low values 1.01 | S. cerevisiae deletion strains, locus YNL067W, strain RPL9B, hits give low values 1.03 | S. cerevisiae deletion strains, locus YNL071W, strain lat1, hits give low values 1.01 | S. cerevisiae deletion strains, locus YNL128W, strain TEP1, hits give low values 0.977 | S. cerevisiae deletion strains, locus YNL153C, strain GIM3, hits give low values 1.06 | S. cerevisiae deletion strains, locus YNL183C, strain NPR1, hits give low values 0.997 | S. cerevisiae deletion strains, locus YNL209W, strain ssb2, hits give low values 1 | S. cerevisiae deletion strains, locus YNL233W, strain BNI4, hits give low values 1.02 | S. cerevisiae deletion strains, locus YNL248C, strain rpa49, hits give low values 1.04 | S. cerevisiae deletion strains, locus YNL250W, strain rad50, hits give low values 0.964 | S. cerevisiae deletion strains, locus YNL271C, strain bni1, hits give low values 0.979 | S. cerevisiae deletion strains, locus YNL298W, strain CLA4, hits give low values 0.978 | S. cerevisiae deletion strains, locus YNL307C, strain MCK1, hits give low values 0.991 | S. cerevisiae deletion strains, locus YNL322C, strain KRE1 (second series), hits give low values 1.04 | S. cerevisiae deletion strains, locus YNL322C, strain KRE1, hits give low values 0.997 | S. cerevisiae deletion strains, locus YNR049C, strain mso1, hits give low values 1.01 | S. cerevisiae deletion strains, locus YNR052C, strain pop2, hits give low values 0.979 | S. cerevisiae deletion strains, locus YOL006C, strain TOP1, hits give low values 1.07 | S. cerevisiae deletion strains, locus YOL012C, strain htz1 0.676 | S. cerevisiae deletion strains, locus YOL147C, strain pex11, hits give low values 0.991 | S. cerevisiae deletion strains, locus YOR001W, strain rrp6, hits give low values 1 | S. cerevisiae deletion strains, locus YOR061W, strain CKA2, hits give low values 0.988 | S. cerevisiae deletion strains, locus YOR069W, strain VPS5, hits give low values 0.984 | S. cerevisiae deletion strains, locus YOR070C, strain gyp1, hits give low values 1.02 | S. cerevisiae deletion strains, locus YOR080W, strain dia2, hits give low values 1.02 | S. cerevisiae deletion strains, locus YOR083W, strain WHI5, hits give low values 0.993 | S. cerevisiae deletion strains, locus YOR106W, strain vam3, hits give low values 1.04 | S. cerevisiae deletion strains, locus YOR136W, strain idh2, hits give low values 0.995 | S. cerevisiae deletion strains, locus YOR144C, strain elg1, hits give low values 0.988 | S. cerevisiae deletion strains, locus YOR184W, strain ser1, hits give low values 1 | S. cerevisiae deletion strains, locus YOR231W, strain MKK1, hits give low values 1.03 | S. cerevisiae deletion strains, locus YOR265W, strain rbl2, hits give low values 1.02 | S. cerevisiae deletion strains, locus YOR270C, strain vph1, hits give low values 1.16 | S. cerevisiae deletion strains, locus YOR290C, strain snf2, hits give low values 1.04 | S. cerevisiae deletion strains, locus YOR316C, strain cot1, hits give low values 0.99 | S. cerevisiae deletion strains, locus YPL051W, strain arl3, hits give low values 1.02 | S. cerevisiae deletion strains, locus YPL078C, strain atp4, hits give low values 1.04 | S. cerevisiae deletion strains, locus YPL106C, strain sse1, hits give low values 1.01 | S. cerevisiae deletion strains, locus YPL240C, strain hsp82, hits give low values 1 | S. cerevisiae deletion strains, locus YPL256C, strain CLN2, hits give low values 1.08 | S. cerevisiae deletion strains, locus YPR119W, strain clb2, hits give low values 0.993 | S. cerevisiae deletion strains, locus YPR141C, strain kar3, hits give low values 0.981 | S. cerevisiae deletion strains, locus YPR163C, strain tif3, hits give low values 0.984 | S. cerevisiae deletion strains, locus YPR167C, strain met16, hits give low values 0.979 | S. cerevisiae deletion strains, strain wtn01, hits give low values 0.982 | S. cerevisiae strains, strain wild type, hits give low values 0.998
